Several values for one entry are separate records, joined by “and”; a condition that tells them apart may be missing. Equal values may be shown once. A structure can be active in one record and inactive in another. Activity calls are given as the source filed them. How the source made its calls: active means hit-call score of the fitted dose curve at least 0.9, where 1 is the maximum; inactive means score below 0.9.
Tests used:
[1] = read-out: Urokinase-type plasminogen activator receptor (uPAR), PLAUR (gene 5329); assay: BSK_4H_uPAR: BioMAP Diversity Plus: 4H Assay for Urokinase-type plasminogen activator receptor (uPAR) Biomarker Activity (AID 2283030); settings: primary human endothelial cells (HUVEC); actives raise or lower the signal
Summary of the method: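 Cell-surface uPAR ELISA signal, measured 24 h after dosing human umbilical vein endothelial cells, was analyzed with bidirectional fitting relative to DMSO. Parallel SRB staining of total protein tracked overt cytotoxicity.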

[2] = read-out: Vascular endothelial growth factor receptor 2 (Homo sapiens) (UniProt P35968); assay: BSK_4H_VEGFRII: BioMAP Diversity Plus: 4H Assay for Vascular endothelial growth factor receptor 2 (VEGFR2) Biomarker Activity (AID 2283031); settings: primary human endothelial cells (HUVEC); actives raise or lower the signal;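 on AC50: cell-surface VEGFR2 protein level quantified by ELISA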
Summary of the method: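 ELISA read-out of VEGFRII in primary human umbilical vein endothelium, taken 24 h after chemical treatment. Responses are expressed relative to DMSO, with bidirectional fitting.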

[3] = read-out: Human Leukocyte Antigen - DR isotype (HLADR), HLA-DRA (gene 3122); assay: BSK_BE3C_HLADR: BioMAP Diversity Plus: BE3C Assay for Human Leukocyte Antigen - DR isotype (HLADR) Biomarker Activity (AID 2283032); settings: primary human bronchial epithelial cells; actives raise or lower the signal
Summary of the method: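 Chemicals are dosed onto BE3C bronchial epithelial cultures of human origin and left 24 h. HLA-DR is then measured by ELISA, and the endpoint is fitted in both directions using DMSO as the activity baseline.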

[4] = read-out: Interferon-gamma inducible Protein 10 (IP10), CXCL10 (gene 3627); assay: BSK_BE3C_IP10: BioMAP Diversity Plus: BE3C Assay for Interferon-gamma inducible Protein 10 (IP10) Biomarker Activity (AID 2283034); settings: primary human bronchial epithelial cells; actives raise or lower the signal
Summary of the method: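 IP-10 quantified by ELISA serves as the endpoint. Cells: primary human bronchial epithelium, read 24 h after compound addition. Activity is derived by bidirectional fitting with DMSO as negative control.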

[5] = read-out: Monokine induced gamma interferon (MIG), CXCL9 (gene 4283); assay: BSK_BE3C_MIG: BioMAP Diversity Plus: BE3C Assay for Monokine induced gamma interferon (MIG) Biomarker Activity (AID 2283035); settings: primary human bronchial epithelial cells; actives raise or lower the signal
Summary of the method: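 ELISA quantified MIG after 24 h exposure of primary bronchial epithelial cultures, analysed in both directions relative to DMSO. Cytotoxicity tracked in parallel cultures by sulforhodamine B staining.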

[6] = read-out: Transforming growth factor beta 1 (TGFb1), TGFB1 (gene 7040); assay: BSK_BE3C_TGFb1: BioMAP Diversity Plus: BE3C Assay for Transforming growth factor beta 1 (TGFb1) Biomarker Activity (AID 2283036); settings: primary human bronchial epithelial cells; actives raise or lower the signal
Summary of the method: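 Bronchial epithelial primary cells are treated with test chemical, then TGF-b1 is quantified by ELISA after 24 hours. Values derive from bidirectional fitting against DMSO, with cytotoxicity checked by SRB staining in parallel cultures.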

[7] = read-out: Plasminogen activator inhibitor-1 (PAI1), SERPINE1 (gene 5054); assay: BSK_BE3C_PAI1: BioMAP Diversity Plus: BE3C Assay for Plasminogen activator inhibitor-1 (PAI1) Biomarker Activity (AID 2283037); settings: primary human bronchial epithelial cells; actives raise or lower the signal
Summary of the method: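 Values derive from bidirectional fitting against DMSO baseline of PAI-1 levels, measured by ELISA in human bronchial epithelial cells 24 h after compound addition.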

[8] = read-out: Urokinase-type plasminogen activator receptor (uPAR), PLAUR (gene 5329); assay: BSK_BE3C_uPAR: BioMAP Diversity Plus: BE3C Assay for Urokinase-type plasminogen activator receptor (uPAR) Biomarker Activity (AID 2283039); settings: primary human bronchial epithelial cells; actives raise or lower the signal
Summary of the method: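 Steps: dose human primary bronchial epithelial cells, incubate 24 h, measure uPAR by ELISA, then fit gain- or loss-of-signal response bidirectionally relative to DMSO.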

[9] = read-out: Interleukin-6 (IL6), IL6 (gene 3569); assay: BSK_CASM3C_IL6: BioMAP Diversity Plus: CASM3C Assay for Interleukin-6 (IL6) Biomarker Activity for (AID 2283040); settings: primary human coronary artery smooth muscle cells; actives raise or lower the signal
[10] = read-out: Tissue plasminogen activator (tPA), PLAT (gene 5327); assay: BSK_BE3C_tPA: BioMAP Diversity Plus: BE3C Assay for Tissue plasminogen activator (tPA) Biomarker Activity (AID 2283041); settings: primary human bronchial epithelial cells; actives raise or lower the signal
Summary of the method: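 Gain- or loss-of-signal in tPA, measured by ELISA, derived by bidirectional fitting against DMSO. Cells: human primary bronchial epithelial; read at 24 h after chemical dosing.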

[11] = read-out: Interleukin-8 (IL8), CXCL8 (gene 3576); assay: BSK_CASM3C_IL8: BioMAP Diversity Plus: CASM3C Assay for Interleukin-8 (IL8) Biomarker Activity (AID 2283042); settings: primary human coronary artery smooth muscle cells; actives raise or lower the signal;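 further: IL-8 protein level quantified by ELISA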
[12] = read-out: Human Leukocyte Antigen - DR isotype (HLADR), HLA-DRA (gene 3122); assay: BSK_CASM3C_HLADR: BioMAP Diversity Plus: CASM3C Assay for Human Leukocyte Antigen - DR isotype (HLADR) Biomarker Activity (AID 2283043); settings: primary human coronary artery smooth muscle cells; actives raise or lower the signal;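 further: cell-surface HLA-DR protein level quantified by ELISA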
[13] = read-out: Macrophage colony-stimulating factor (MCSF), CSF1 (gene 1435); assay: BSK_CASM3C_MCSF: BioMAP Diversity Plus: CASM3C Assay for Macrophage colony-stimulating factor (MCSF) Biomarker Activity (AID 2283044); settings: primary human coronary artery smooth muscle cells; actives raise or lower the signal;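 further: M-CSF protein amount quantified by ELISA after 24 h exposure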
[14] = read-out: Low-density lipoprotein receptor (LDLR), LDLR (gene 3949); assay: BSK_CASM3C_LDLR: BioMAP Diversity Plus: CASM3C Assay for Low-density lipoprotein receptor (LDLR) Biomarker Activity (AID 2283045); settings: primary human coronary artery smooth muscle cells; actives raise or lower the signal;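 further: LDLR protein level on the cell surface quantified by ELISA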
[15] = read-out: Monocyte Chemoattractant Protein-1 (MCP1), CCL2 (gene 6347); assay: BSK_CASM3C_MCP1: BioMAP Diversity Plus: CASM3C Assay for Monocyte Chemoattractant Protein-1 (MCP1) Biomarker Activity (AID 2283046); settings: primary human coronary artery smooth muscle cells; actives raise or lower the signal;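 further: MCP-1 level quantified by ELISA 24 h after dosing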
[16] = BSK_CASM3C_Proliferation: Cell Proliferation Assessment in the BioMAP Diversity Plus: CASM3C Assay (AID 2283047); settings: primary human coronary artery smooth muscle cells;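 further: sulforhodamine B total protein stain as relative cell number at 560 nm; sub-confluent cells exposed 48 h before staining; fitted both ways against DMSO so gain or loss of cell number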
[17] = read-out: Monokine induced gamma interferon (MIG), CXCL9 (gene 4283); assay: BSK_CASM3C_MIG: BioMAP Diversity Plus: CASM3C Assay for Monokine induced gamma interferon (MIG) Biomarker Activity (AID 2283048); settings: primary human coronary artery smooth muscle cells; actives raise or lower the signal;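 further: MIG protein level measured by ELISA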
[18] = read-out: serum amyloid A (SAA), SAA1 (gene 6288); assay: BSK_CASM3C_SAA: BioMAP Diversity Plus: CASM3C Assay for serum amyloid A (SAA) Biomarker Activity (AID 2283049); settings: primary human coronary artery smooth muscle cells; actives raise or lower the signal;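 further: SAA protein level quantified by ELISA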
[19] = read-out: Vascular cell adhesion molecule 1 (VCAM1), VCAM1 (gene 7412); assay: BSK_4H_VCAM1: BioMAP Diversity Plus: 4H Assay for Vascular cell adhesion molecule 1 (VCAM1) Biomarker Activity (AID 2283033); settings: primary human endothelial cells (HUVEC); actives raise or lower the signal
Summary of the method: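 Chemicals are added to primary human umbilical vein endothelial cells. After 24 h, VCAM-1 levels are measured by ELISA. Values come from bidirectional fitting referenced to DMSO.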

[20] = read-out: urokinase plasminogen activator (uPA), PLAU (gene 5328); assay: BSK_BE3C_uPA: BioMAP Diversity Plus: BE3C Assay for urokinase plasminogen activator (uPA) Biomarker Activity (AID 2283038); settings: primary human bronchial epithelial cells; actives raise or lower the signal;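 further: uPA protein level quantified by ELISA in cell cultures; uPA read one day after compound addition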
Summary of the method: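 Bronchial epithelial cells (human, primary); chemical 24 h; uPA by ELISA; bidirectional fit vs DMSO. SRB (0.1%, after 10% TCA fixation, 560 nm) in parallel cultures for cytotoxicity.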

Measured: AC50

CO/C=C(/C(=O)OC)c1ccccc1Oc1cc(Oc2ccccc2C#N)ncn1
inactive: [1] | [2] | [5] | [6] | [7] | [8] | [9] | [10] | [11] | [12] | [13] | [14] | [15] | [16] | [17] | [18]
active: [1] 30.4 µM and 30.6 µM and 30.8 µM | [2] 21.1 µM | [3] 16.5 µM [middle of 4 runs] | [4] 21.1 µM and 26.1 µM | [7] 21.1 µM | [9] 15.8 µM and 21.1 µM | [10] 28.2 µM | [15] 30.7 µM and 37.9 µM and 37.6 µM | [16] 13.5 µM and 27.1 µM and 13.9 µM

CCNc1nc(Cl)nc(NCC)n1
inactive: all assays above

CC(C)C1(C)N=C(c2nc3ccccc3cc2C(=O)O)NC1=O (stereo not drawn)
not listed: [20]
inactive: all other assays above

CCCCNC(=O)OCC#CI
active: [1] 27.9 µM and 25.8 µM | [2] 22.9 µM and 32.7 µM | [3] 28.8 µM and 31.2 µM | [19] 25.1 µM and 21.8 µM | [4] 34 µM and 31.1 µM | [5] 37 µM and 31.3 µM | [6] 31.2 µM and 32.1 µM | [7] 30.1 µM | [8] 30 µM and 30.4 µM | [9] 32.3 µM and 36.3 µM | [10] 30 µM | [11] 36.6 µM | [12] 30.8 µM and 24.6 µM | [13] 26.4 µM and 15.8 µM | [15] 20.8 µM and 24.5 µM | [16] 6.91 µM and 7.15 µM | [17] 29.5 µM and 28.7 µM | [18] 14.8 µM and 14.3 µM
inactive: [10] | [14]

CCCCNC(=O)n1c(NC(=O)OC)nc2ccccc21
active: [1] 9.62 µM
not listed: [20]
inactive: all other assays above

From PubChem BioAssay (EPA / NIEHS)
